The record followed here is PubChem BioAssay (NCATS).

SMILES strings stand for the structures. Records with an inconclusive call do not appear. Unmarked numbers belong to inactive results. Activity calls are given as the source filed them. Calls come from the whole dose curve; as a rule, active = well fitted inhibition curve with a large enough effect; inconclusive = small, poorly fitted or top-dose-only effect; inactive = flat fitted curve, though single readings scatter.
% is set by controls: 0 for no effect and ±100 for the full control effect.

Sequence of Calcium and integrin-binding protein 1 (Homo sapiens) (Q99828 whole entry, looked up): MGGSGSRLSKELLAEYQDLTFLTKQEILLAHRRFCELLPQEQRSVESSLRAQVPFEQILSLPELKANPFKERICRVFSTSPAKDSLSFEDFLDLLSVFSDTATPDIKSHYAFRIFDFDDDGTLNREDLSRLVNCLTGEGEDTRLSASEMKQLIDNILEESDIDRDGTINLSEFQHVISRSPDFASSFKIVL

The test has as its target Calcium and integrin-binding protein 1 (Homo sapiens) (UniProt Q99828). Description: Primary qHTS for Identification of Calcium Integrin Binding Protein 1 (CIB1) Competitor (AID 1508620).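 Note: GST tagged CIB1 binding a fluorescein labelled alphaIIb integrin peptide tracer; top concentration of the series differs between compounds.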 To be noted: CIB1-GST / FITC-alphaIIb peptide fluorescence polarization; series mostly up to 114 µM; activity change, negative = inhibition: at the top concentration. The essentials: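 Fluorescence polarization competition: CIB1-GST (1 uM final) preincubated with compound 15 min at room temperature, then FITC-labeled alphaIIb peptide (100 nM final) added for another 15 min. Polarization read at Ex 480/Em 540.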
As to `N#CN1CCC(NC(=O)c2cccc(F)c2)CC1`, the “activity change, negative = inhibition” value was 1.08%.

For the molecule `O=S1(=O)N=C(Oc2ccccc2C(F)(F)F)c2ccccc21`, the “activity change, negative = inhibition” value is 2.21%.

With `O=[S+]([O-])(Nc1ccc(N2CCNCC2)cc1)c1ccc(NCc2ccc(Cl)cc2O)cc1`, the “activity change, negative = inhibition” value was -4.33%.

With `N#Cc1cccc(NS(=O)(=O)c2ccc3c(c2)CCC(=O)N3)c1`, the “activity change, negative = inhibition” value was 2.15%.

For `COc1ccc(OC)c(-c2nnc3n2N=C(c2ccc(OC)c(OCC4CC4)c2)CS3)c1`, the “activity change, negative = inhibition” value was -6.74%.

`CC(C)(C)OC(=O)N1CCN(c2cnc(NCc3ccc(-c4ccc(C#N)cc4)o3)nc2)CC1`: the “activity change, negative = inhibition” value was -14%.

Take `O=S1(=O)N=C(Oc2ccc(-c3ccccc3)cc2)c2ccccc21`: the “activity change, negative = inhibition” value was -1.84%.

`N#Cc1ccc(C[C@@H](NS(=O)(=O)c2ccc(C(=O)O)cc2)C(=O)O)cc1`: the “activity change, negative = inhibition” value is 0.436%.

In the case of `COc1cccc(C2c3c(ncn(-c4ccccc4SC)c3=N)Oc3ccc4ccccc4c32)c1` (stereo not given), the “activity change, negative = inhibition” value is 8.09%.

On to `CC1=C(C(=O)Nc2nc3ccccc3s2)C(c2nn(C)cc2Cl)N=C(Nc2nc3ccccc3o2)N1` (stereo not given), for which the “activity change, negative = inhibition” value is -1.41%.

For `O=C1c2ccccc2C(=O)N1c1cccc2ncccc12`, the “activity change, negative = inhibition” value is -0.712%.

In the case of `CC(=O)Nc1sc2c(c1-c1cccc3[nH]ncc13)CCNC2`, the “activity change, negative = inhibition” value was -1.12%.

With `Cc1ccc(S(=O)(=O)Nc2cccc3cccnc23)cc1`, the “activity change, negative = inhibition” value was 1.42%.

For the molecule `CNc1oc(-c2cccc3c2OC(F)(F)O3)nc1C#N`, the “activity change, negative = inhibition” value is 0.152%.

`CN(C)c1cnc2c(O)ccc([S+](=O)([O-])Nc3ccccc3F)c2c1`: the “activity change, negative = inhibition” value was -24.4%.

For `COc1ccc(NC(=O)c2ccc(-c3nc4ccccc4[nH]3)cc2)cc1OC`, the “activity change, negative = inhibition” value was 6.3%.

As for `Cc1cc2c(s1)c1cnn(Cc3cc(F)c(F)c(F)c3)c(=O)c1n2C`, the “activity change, negative = inhibition” value is 2.09%.

`NC(=O)C1CCN(c2nc(-c3cccs3)cs2)CC1`: the “activity change, negative = inhibition” value was -2.72%.

As to `CCCc1nnc(-c2cnn(C)c2N)n1CCCn1ccnc1`, the “activity change, negative = inhibition” value is 1.17%.

`CC(C)CC(O)C(=O)Nc1cc(C(F)(F)F)ccc1Cl` (stereo not given): the “activity change, negative = inhibition” value was -2.6%.

Turning to `Cc1cccc(CNc2ccnc(-c3cc(C(F)(F)F)cc(C(F)(F)F)c3)n2)c1`, the “activity change, negative = inhibition” value was 3.85%.

`Cc1ccc(-c2nn(CC(=O)N(C)C(C)c3ccco3)c(=O)cc2C)cc1` (stereo not given): the “activity change, negative = inhibition” value is -8%.

`COc1ccc(N2CCN(S(=O)(=O)c3ccc4c(c3)CC(=O)N4)CC2)cc1`: the “activity change, negative = inhibition” value is 3.12% [at 228 µM].

Take `COc1ccc(-c2nnc3n2N=C(c2cccc(OC)c2)CS3)cc1`: the “activity change, negative = inhibition” value was 0.504%.

On to `c1ccc(OCc2nnc3n2N=C(c2ccccc2)CS3)cc1`, for which the Potency result is “inactive”.

As for `S=C(NCCCN(Cc1ccc(Cl)c(Cl)c1)c1ccc(Br)cn1)NCCc1cnc[nH]1`, the “activity change, negative = inhibition” value was 0.0503%.

Take `Cc1cccc(Nc2nn3c(=O)c4ccccc4nc3s2)c1`: the “activity change, negative = inhibition” value is 3.52%.

Turning to `CCOc1ccc(-c2csc(N3CCC(C(N)=O)CC3)n2)cc1`, the “activity change, negative = inhibition” value is 3.14%.

As to `COc1ccc(CN(Cc2ccccc2)C(=O)c2ccccc2)cc1COc1ccc(NC(C)=O)cc1`, the “activity change, negative = inhibition” value was 0.803%.

In the case of `CCOC(=O)c1c(-c2ccccc2)no[n+]1[O-]`, the “activity change, negative = inhibition” value was 1.11%.

On to `Cc1csc(CNc2ncnc3ccc(-c4ccc5c(ccn5C)c4)cc23)c1`, for which the “activity change, negative = inhibition” value is 4.28%.

For `O=S(=O)(c1ccccc1)N1CCN(c2nc(C3CC3)nc3ccccc23)CC1`, the “activity change, negative = inhibition” value was 2.33%.

For the molecule `CCOC(=O)c1[nH]c2c(c1C)C(=O)CCC2`, the “activity change, negative = inhibition” value was -1.05%.

Consider `Cc1cncc(NC(=S)N2CCN(c3cccc(C(F)(F)F)c3)CC2)c1`, for which the “activity change, negative = inhibition” value is 4.35%.

As for `COc1ccc(C2Nc3ccccc3C(=O)N2CCc2ccc(Cl)cc2Cl)cc1COc1ccc(NC(C)=O)cc1` (stereo not given), the “activity change, negative = inhibition” value is -0.157%.

`CC(C)(C)NC(=O)Nc1nnc(-c2ccncc2)s1`: the “activity change, negative = inhibition” value was -3.34%.

In the case of `O=c1c(Nc2ccc(Br)c(Br)c2)c(Nc2nnc(-c3ccncc3)s2)c1=O`, the “activity change, negative = inhibition” value was -24.5%.

On to `O=S(=O)(Nc1cccc2cccnc12)c1ccccc1`, for which the “activity change, negative = inhibition” value is 4.67%.

Take `O=C1CCCC2=C1C(c1ccncc1Cl)N=C(Nc1nc3ccccc3o1)N2` (stereo not given): the “activity change, negative = inhibition” value is -14.9%.

As to `COc1cccc(-c2ccc3ncnc(NCc4cc(C)cs4)c3c2)c1`, the “activity change, negative = inhibition” value was 1.32%.
